Sampled rows, rich in hits. Any-hit rate of the full collection: about 10%.
L3MBTL1 inh: qHTS Assay for the Inhibitors of L3MBTL1 | Lethal(3)malignant brain tumor-like protein 1 (Homo sapiens), Q9Y468 | AlphaScreen L3MBTL1–H3K9me1 peptide binding | Potency, µM (highest dose often 57.1 µM), usual class: inhibitors | 0.66% of 230,000 active | AID 485360, 2010; also: nearly all actives have a fitted effect of over 60% in size
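First, the protein-peptide complex forms for 30 min at room temperature (L3MBTL1 50 nM, biotinylated H3K9me1 peptide 75 nM). Next, compounds are pin-transferred and incubated 30 min. Finally, AlphaScreen beads are added and read after 30 min.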
GLS inhibitor: qHTS for Inhibitors of Glutaminase (GLS); Potency, µM (highest dose often 45.5 µM), actives largely listed as inhibitors; AID 624170, 2012; Glutaminase kidney isoform, mitochondrial (Homo sapiens), O94925; GLS enzymatic activity, qHTS titration; 0.21% of 410,000 active
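hKGA; 45 mM KH2PO4 pH 8.2 + 0.02% Tween-20; cpd via pin tool; 1 mM Gln soln; GluOx/HRP/Amplex Red; RT 30 min; fluor. t0 & final.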
BAZ2B inh: qHTS Assay for Inhibitors of BAZ2B; AlphaScreen BAZ2B-H3K14Ac peptide displacement; AID 504333, 2011; Potency, µM (highest dose often 114 µM), usual class: inhibitors; Bromodomain adjacent to zinc finger domain protein 2B (Homo sapiens), Q9UIF8; 4.4% of 360,000 active; also: nearly all actives have a fitted effect of over 60% in size
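Protein-peptide AlphaScreen: BAZ2B 50 nM, b-H3K14Ac 50 nM, 1x PBS pH 7.4 + 0.01% Tween-20. Preincubation 30 min RT; cpd 30 min RT (top 110 uM); beads 20 min RT, light-protected.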
G9a block: qHTS Assay for Inhibitors of Histone Lysine Methyltransferase G9a; G9a H3K9 monomethylation, AlphaScreen, 2 h; Potency, µM (top dose mostly 102 µM), actives largely listed as inhibitors; 8.8% of 350,000 active; also: nearly all actives have a fitted effect of over 75% in size
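Using a bead-based AlphaScreen, monomethylated H3K9 product from 2 h room-temperature reactions (G9a 20 nM, peptide 500 nM, SAM 20 uM) was detected with 0.5 ug/mL rabbit anti-H3K9me1 antibody.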
HP1b chromo inh: HTS for Inhibitors of HP1-beta Chromodomain Interactions with Methylated Histone Tails; Chromobox protein homolog 1 (Homo sapiens), P83916; AlphaScreen HP1-beta / biotin-H3K9me3 peptide binding; Potency, µM (highest dose often 114 µM), actives largely listed as inhibitors; 0.56% of 390,000 active; also: nearly all actives have a fitted effect of over 70% in size
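AlphaScreen: HP1-beta (50 nM) preformed 30 min with biotin-H3(1-18)K9me3 peptide (50 nM) in PBS pH 7.4, 0.01% Tween-20. Compound added for 30 min at RT, then streptavidin donor/nickel chelate acceptor beads (10 ug/mL) for 30 min.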
JMJD2A Tudor: qHTS Assay for Inhibitors of JMJD2A-Tudor Domain; Lysine-specific demethylase 4A (Homo sapiens), O75164; AlphaScreen JMJD2A-Tudor / H3K4me3 peptide binding; Potency, µM (highest dose often 114 µM), actives largely listed as inhibitors; 4.4% of 390,000 active; AID 504339, 2011; also: nearly all actives have a fitted effect of over 50% in size
Numbers stand for hits; ! = a repeat was not active; [ ] = dose if it differs, or a comment. Calls follow the shape of the dose curve; as a rule, active = well fitted curve in the direction sought with a large enough effect; inconclusive = small, poorly fitted or top-dose-only effect, or another doubt; inactive = no such curve, though single readings can be large; an effect the other way counts as inactive or inconclusive.

How did CC(=O)NCc1ccc(S(=O)(=O)N/N=C/c2ccccc2)cc1 do in these assays?
L3MBTL1 inh: inactive; GLS inhibitor: inactive; BAZ2B inh: inactive; G9a block: 3.2µM; HP1b chromo inh: inactive; JMJD2A Tudor: inactive

What do the screens show for `C=CCc1cccc(/C=N/NC(=O)CCCNc2ccc(C)cc2)c1O`?
L3MBTL1 inh: inactive; GLS inhibitor: inactive; BAZ2B inh: 32µM; G9a block: inactive; HP1b chromo inh: inconclusive; JMJD2A Tudor: inconclusive

Results for O=C(Nc1cccc(S(=O)(=O)N2CCCCCC2)c1)c1ccc2ccccc2n1 ?
L3MBTL1 inh: inactive; GLS inhibitor: inactive; BAZ2B inh: inactive; G9a block: inconclusive; HP1b chromo inh: inactive; JMJD2A Tudor: inactive

What do the screens show for `CC(C)(C)c1ccc(S(=O)(=O)N2CCN(c3nc(-c4ccccc4)nc4ccccc34)CC2)cc1`?
HP1b chromo inh: inactive; JMJD2A Tudor: inactive

Results for COc1cccc(=O)c2c(C)n(-c3cc(C)cc(C)c3)c(C)c12 ?
L3MBTL1 inh: inactive; GLS inhibitor: inactive; BAZ2B inh: inconclusive; G9a block: inconclusive; HP1b chromo inh: inactive; JMJD2A Tudor: inconclusive

What do the screens show for `COc1cccc(NC(=O)CN2C(=O)CC(c3ccco3)Sc3ccccc32)c1` (stereo unspecified)?
GLS inhibitor: inactive; BAZ2B inh: inconclusive; G9a block: inconclusive; HP1b chromo inh: inactive; JMJD2A Tudor: inconclusive

Results for O=C(CCc1nc2ccccc2c(=O)[nH]1)Nc1nc(-c2cccs2)cs1 ?
L3MBTL1 inh: inactive; GLS inhibitor: inactive; BAZ2B inh: inactive; G9a block: 45µM; HP1b chromo inh: inactive; JMJD2A Tudor: inactive

How did Cc1ccc(CNC(=O)Cn2c3ncccc3c(=O)n2-c2ccc(C)cc2)cc1 do in these assays?
GLS inhibitor: inactive; BAZ2B inh: inactive; G9a block: inactive; HP1b chromo inh: inactive; JMJD2A Tudor: inactive

What do the screens show for `CCOc1cc(/C=C2/C(=O)NN(c3cccc(Cl)c3)C2=O)ccc1O`?
L3MBTL1 inh: inactive; GLS inhibitor: inactive; BAZ2B inh: 35.5µM; G9a block: 31.6µM; HP1b chromo inh: inactive; JMJD2A Tudor: inconclusive

What do the screens show for `O=C(Cn1c(=O)n(-c2ccccc2)c(=O)c2c3c(sc21)CCC3)c1ccc(F)cc1`?
GLS inhibitor: inactive; BAZ2B inh: inactive; G9a block: inactive; HP1b chromo inh: inactive; JMJD2A Tudor: inactive

How did Cc1[nH]c(=S)c(C#N)c(C)c1CCC#N do in these assays?
GLS inhibitor: inactive; BAZ2B inh: inactive; G9a block: 2.8µM; HP1b chromo inh: inactive; JMJD2A Tudor: 20µM

Results for COc1ccccc1N1CCN(/N=C\c2sccc2C)CC1 ?
GLS inhibitor: inactive; BAZ2B inh: 13µM; G9a block: 16µM; HP1b chromo inh: inactive; JMJD2A Tudor: inconclusive

How did N#CN1CCC(NS(=O)(=O)c2cccc(C(F)(F)F)c2)CC1 do in these assays?
JMJD2A Tudor: inactive

What do the screens show for `Cc1cccc(-n2c(O)c(C=NCc3ccccn3)c3ccccc3c2=O)c1`?
L3MBTL1 inh: inactive; GLS inhibitor: inactive; BAZ2B inh: inconclusive; G9a block: inactive; HP1b chromo inh: inactive; JMJD2A Tudor: inactive

What do the screens show for `COc1cccc(/C=C2/SC(=S)N(CC(=O)Nc3nccs3)C2=O)c1`?
HP1b chromo inh: inactive; JMJD2A Tudor: inactive

What do the screens show for `Cc1ccc(-c2nc(S(=O)(=O)c3ccc(C)cc3)c(SCC(=O)NCC3CCCO3)o2)cc1` (stereo unspecified)?
GLS inhibitor: inactive; BAZ2B inh: inactive; G9a block: 45µM; HP1b chromo inh: inactive; JMJD2A Tudor: inactive

Results for COc1ccccc1N1CCN(CCCOc2ccc(F)cc2)CC1 ?
GLS inhibitor: inactive; BAZ2B inh: inconclusive; G9a block: 8.9µM; HP1b chromo inh: inconclusive; JMJD2A Tudor: 2.2µM

What do the screens show for `C/C(=N\NS(=O)(=O)c1ccc(C)c([N+](=O)[O-])c1)c1cccs1`?
L3MBTL1 inh: inactive; GLS inhibitor: inactive; G9a block: 31.6µM; HP1b chromo inh: inactive; JMJD2A Tudor: inactive

Results for CCOc1cc(N2CCOCC2)c(OCC)cc1NC(=O)c1ccc(S(=O)(=O)N2CC(C)OC(C)C2)cc1 (stereo unspecified) ?
GLS inhibitor: inactive; HP1b chromo inh: inactive; JMJD2A Tudor: inconclusive

How did CC1(C)CN=C(c2ccccc2)NC1 do in these assays?
GLS inhibitor: inactive; HP1b chromo inh: inactive; JMJD2A Tudor: inactive

How did Cc1ccc(C)c(N2CCN(C(=O)c3cc4c(=O)n(Cc5ccccc5)ccc4nc3C)CC2)c1 do in these assays?
GLS inhibitor: inactive; BAZ2B inh: inconclusive; G9a block: inactive; HP1b chromo inh: inactive; JMJD2A Tudor: inactive

Results for CC(C)CC(c1nnnn1C1CCCC1)N1CCN(C(=O)c2ccco2)CC1 (stereo unspecified) ?
GLS inhibitor: inactive; BAZ2B inh: 79.4µM; G9a block: inactive; HP1b chromo inh: inactive; JMJD2A Tudor: 50.1µM

Results for CCN1CCN(CC(=O)Nc2cc(S(=O)(=O)N3CCCCC3)ccc2Cl)CC1 ?
L3MBTL1 inh: inactive; GLS inhibitor: inactive; HP1b chromo inh: inconclusive; JMJD2A Tudor: 22µM

Results for CN1CCN(S(=O)(=O)c2ccccc2)CC1 ?
L3MBTL1 inh: inactive; GLS inhibitor: inactive; BAZ2B inh: inactive; G9a block: inactive; HP1b chromo inh: inactive; JMJD2A Tudor: inactive

Results for CCOc1cc(NCc2ccccc2)c2ncn(C(C)C)c2c1 ?
L3MBTL1 inh: inconclusive; GLS inhibitor: inactive; HP1b chromo inh: inconclusive; JMJD2A Tudor: 50µM

Results for COC(=O)c1[nH]c2cccc(OC)c2c1NC(=O)CCN1CCSCC1 ?
L3MBTL1 inh: inactive; GLS inhibitor: inactive; BAZ2B inh: inactive; G9a block: inactive; HP1b chromo inh: inactive; JMJD2A Tudor: inactive

How did O=C(Nc1cccs1)Nc1c(F)c(F)c(F)c(F)c1F do in these assays?
L3MBTL1 inh: inactive; GLS inhibitor: inactive; BAZ2B inh: inconclusive; G9a block: inactive; HP1b chromo inh: inactive; JMJD2A Tudor: inactive

Results for CCn1nc(-c2ccc(C)cc2)nc2c(=O)n(C)c(=O)nc1-2 ?
HP1b chromo inh: inactive; JMJD2A Tudor: inactive

Results for Oc1ccc(N=Cc2ccc(-c3cccs3)s2)cc1 ?
L3MBTL1 inh: inconclusive; GLS inhibitor: inactive; BAZ2B inh: inconclusive; G9a block: inconclusive; HP1b chromo inh: inconclusive; JMJD2A Tudor: 35µM

What do the screens show for `C/C=C/COC(=O)c1[nH]c2c(c1C)C(=O)CC(c1ccc(N(C)C)cc1)C2` (stereo unspecified)?
L3MBTL1 inh: inactive; GLS inhibitor: inactive; BAZ2B inh: inconclusive; G9a block: 35µM; HP1b chromo inh: inactive; JMJD2A Tudor: 89µM

Bioassay records deposited in PubChem by National Center for Advancing Translational Sciences (NCATS).
